AHR activator: activates the human aryl hydrocarbon receptor; AID 2796; P35869; AHR-responsive luciferase reporter cells, luminescence; 2.5% of 320,000 active; activation, % at 5 µM; in the data active = activation above about 47%
Target sequence (P35869 whole entry, looked up): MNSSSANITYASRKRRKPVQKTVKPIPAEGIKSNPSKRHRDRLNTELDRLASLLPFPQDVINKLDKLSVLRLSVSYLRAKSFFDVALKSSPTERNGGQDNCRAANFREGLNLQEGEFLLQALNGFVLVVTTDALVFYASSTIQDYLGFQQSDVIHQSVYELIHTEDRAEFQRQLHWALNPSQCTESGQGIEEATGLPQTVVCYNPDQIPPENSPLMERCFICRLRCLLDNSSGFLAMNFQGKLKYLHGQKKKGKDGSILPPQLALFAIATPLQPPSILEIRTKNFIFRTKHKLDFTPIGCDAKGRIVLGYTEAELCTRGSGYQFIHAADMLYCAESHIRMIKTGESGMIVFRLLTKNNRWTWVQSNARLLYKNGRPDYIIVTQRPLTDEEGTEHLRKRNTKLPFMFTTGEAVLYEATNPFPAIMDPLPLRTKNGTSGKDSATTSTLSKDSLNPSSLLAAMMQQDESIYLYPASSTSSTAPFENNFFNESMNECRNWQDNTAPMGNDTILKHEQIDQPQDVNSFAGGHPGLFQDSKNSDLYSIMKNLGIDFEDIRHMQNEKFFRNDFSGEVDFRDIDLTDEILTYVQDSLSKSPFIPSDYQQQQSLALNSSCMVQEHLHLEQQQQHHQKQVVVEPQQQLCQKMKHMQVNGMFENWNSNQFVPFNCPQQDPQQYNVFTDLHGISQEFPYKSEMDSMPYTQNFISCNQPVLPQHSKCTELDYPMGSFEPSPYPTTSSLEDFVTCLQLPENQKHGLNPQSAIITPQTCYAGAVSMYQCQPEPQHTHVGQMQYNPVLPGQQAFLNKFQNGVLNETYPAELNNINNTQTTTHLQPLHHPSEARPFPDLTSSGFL
GAA850 FXN act: increases GAA850 frataxin promoter reporter activity; HEK293 lucGAA850 FXN promoter luciferase reporter, 24 h; percent of 10 µM SAHA response; activation, % at 6 µM; 0.56% of 360,000 active; AID 540364;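 active = activation above the average of all compounds screened plus 3 SD, cutoff fixed separately per campaign, cut at about 7.5% in these data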
NR0B1 inh: inhibits human nuclear receptor DAX1 | 0.99% of 340,000 active | inhibition, % at 6.75 µM | P51843 | AID 504766 | HEK293 Gal4-DAX1 luciferase reporter, luminescence;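 active = inhibition above the mean over all tested compounds plus 3 SD, cut at about 4.2% in these data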;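 also: inhibition shows as a rise in luminescence from relieved DAX1 repression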
HSF1 inhib: HSF1 inhibition. NIH3T3-HGL HSE-luciferase, MG132-induced, luminescence 8 h; hits give low values. activity change, negative = inhibition, % at 7.5 µM (by protocol). 0.77% of 300,000 active;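 active = more than half of replicate wells show activity change below -50%, luminescence cut by over half; inconclusive = some wells, but at most half, below -50%; inactive = no replicate well below -50%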;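 also: luciferase reports HSF-1 transcriptional activity via heat shock element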
HSF1 activator: increases HSF-1 driven luciferase reporter signal. NIH3T3-HGL HSF-1 luciferase reporter, MG132, 8 h; 100% = twice DMSO control signal. activation, % at 9 µM. 1.7% of 300,000 active;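 active = mean replicate activation of at least 50% with a set share of replicates each reaching 50%; inconclusive = only one of those two conditions met; inactive = mean below 50% and too few replicates reaching it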
HSP90 refold inh: blocks HSP90-mediated luciferase refolding in reticulocyte lysate | Rabbit reticulocyte lysate, luciferase refolding luminescence, 3 h | 0.91% of 290,000 active | inhibition, % at 5.6 µM;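 active = inhibition above the screen-wide mean plus 3 SD, computed separately per campaign, cut at about 16% in these data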;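 also: inhibitors lower the luminescence because luciferase stays unfolded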
Of the large screens only hits and unclear results are named; the others gave an inactive call. Sampled rows, rich in hits. Any-hit rate of the full collection: about 5.9%.

CSc1nnc(CNS(=O)(=O)c2ccc(Cl)cc2)n1C	none
Cc1ccc(/C=N\NC(=O)Cc2noc3ccccc23)cc1	HSF1 inhib -86.8
CCOc1ccc(NC(=O)C2CCCN(c3nn4c(=O)cc(C)nc4s3)C2)cc1 (stereo unspecified)	HSF1 inhib -62
N#CCCN(Cc1ccccc1)C(=O)Nc1ccccc1	none
CC(=O)Nc1sc(N/N=C\c2ccccc2)nc1-c1cccs1	none
Cc1csc(NC(=O)c2cc3c(s2)CCC3)n1	HSF1 activator 54
CN(CCOc1ccccc1)S(=O)(=O)c1ccccc1C#N	none (no result: HSF1 inhib, HSF1 activator, HSP90 refold inh)
CC(C)Oc1ccc(C(=O)Nc2cc(S(=O)(=O)N3CCOCC3)ccc2N2CCOCC2)cc1	none (no result: AHR activator, HSF1 inhib, HSF1 activator, HSP90 refold inh)
CCCS(=O)(=O)NC(=O)C1(C)CCCN(C(=O)c2sccc2C)C1 (stereo unspecified)	none (no result: AHR activator, NR0B1 inh, HSF1 inhib, HSF1 activator, HSP90 refold inh)
CCCCN1/C(=C/c2ccc3ccccc3[n+]2CC)Sc2ccccc21	HSF1 activator 57 (no result: AHR activator, NR0B1 inh)
CCCSC1=C(C#N)C(c2ccccc2C)CC(=O)N1 (stereo unspecified)	none (no result: GAA850 FXN act)
CN(C)CCCOc1ccc(-c2ccc3nncn3c2)cn1	none (no result: AHR activator, NR0B1 inh, HSF1 inhib, HSF1 activator, HSP90 refold inh)
COc1ccccc1N1C(=O)N(C(C)=O)C2C1Nc1ccccc1N2C (stereo unspecified)	AHR activator 60
Cc1ccc(C(=O)n2cnnc2N)cc1C	none
Cc1nonc1OCCNCCNc1ccc([N+](=O)[O-])cc1Cl	HSF1 activator 77
CCC(C)N(CC(=O)Nc1cccc(C)c1C)C(=O)CCl (stereo unspecified)	none
Cc1ccc(N(C(=O)CCC(=O)Nc2cc(C)on2)C(C(=O)NC2CCCC2)c2ccccc2)cc1 (stereo unspecified)	none
COc1cccc(N/C(SCc2cccc([N+](=O)[O-])c2)=C(/C#N)C(=O)NCc2cccs2)c1	HSF1 activator 75
CN(C)CCCn1c2c3ccccc3ccc2c2oc(=O)c3ccccc3c21	none (no result: AHR activator, HSF1 inhib, HSF1 activator, HSP90 refold inh)
CCc1cc2c(Nc3ccc(O)cc3)nc(C)nc2s1	AHR activator 79
CCOc1ccccc1N=Nc1c(C)[nH]n(C(N)=S)c1=O	AHR activator 65
Cc1ccccc1C(=O)N1CCN(c2ccc(NC(=O)c3ccc([N+](=O)[O-])o3)cc2)CC1	HSF1 activator 86
O=C(COC(=O)C1=COCCO1)Nc1ccccc1	NR0B1 inh 4.4
Clc1ccc(-c2csc(N3CCN(c4ccccc4)CC3)n2)cc1	none
CCC(=O)NC(=S)Nc1ccc(OC)cc1OC	AHR activator 70
O=C(CN1C(=O)COc2ccccc21)c1ccc(Cl)cc1	AHR activator 50
O=C1SCC(c2ccccc2)=NN1Cc1ccccc1	HSF1 inhib -59
N#Cc1ccc(NC(=O)c2nc(-c3ccccc3)n(-c3ccccc3)n2)cc1	none
N#Cc1c(C(F)(F)F)cc(-c2ccco2)nc1SCc1ccccn1	AHR activator 60.1
COc1ccc(C2CC(c3ccccc3)=NN2c2ccc(S(N)(=O)=O)cc2)cc1OC (stereo unspecified)	none
COc1ccc(OC)c(S(=O)(=O)NCCCc2ccccc2)c1	none
O=C(Nc1ccccc1O)c1ccc(Cl)cc1	AHR activator 66, NR0B1 inh 4.4
O=C(NCC1CCCO1)c1cc(-c2ccccc2F)no1 (stereo unspecified)	none
CC1CC(C)CN(C(=O)CN2C(=O)NC3(CCCCCCC3)C2=O)C1 (stereo unspecified)	none (no result: HSF1 inhib, HSF1 activator, HSP90 refold inh)
CCCOc1ccc(-c2c(C(=O)N/N=C(\C)c3cccnc3)nnn2-c2nonc2N)cc1	AHR activator 55.9
Brc1ccc(CSc2nnc(-c3ccccn3)n2Cc2ccco2)cc1	HSF1 activator 145
CCOc1ccccc1N=NC1C(=O)N(C(N)=S)N=C1C (stereo unspecified)	AHR activator 65
COc1ccc(C2Nc3ccccc3C(=O)N2Cc2ccco2)cc1COc1ccccc1F (stereo unspecified)	HSF1 activator 76
O=C1c2ccccc2NC(c2ccc(O)cc2)N1Cc1ccco1 (stereo unspecified)	none
Cc1nnc(SCC(=O)Nc2ccc(-c3nc4ccccc4s3)cc2)s1	none
CCCS(=O)(=O)NC(=O)C1(C)CCCN(C(=O)c2ccccc2OC)C1 (stereo unspecified)	none (no result: AHR activator, NR0B1 inh, HSF1 inhib, HSF1 activator, HSP90 refold inh)
CC(C)CC(C(=O)Nc1cccc(O)c1)N1C(=O)c2ccccc2C1=O (stereo unspecified)	HSF1 inhib -59
COCCN(C(=O)CSc1nnc(-c2ccc(C(C)(C)C)cc2)n1N)c1c(N)n(CC(C)C)c(=O)[nH]c1=O	none (no result: HSP90 refold inh)

Assay outcomes deposited in PubChem BioAssay by several laboratories.
